This is part of a sample that, as a whole, favours compounds with a hit. Of some 79,000 tested, about 15% had one in any assay. Cut-off read from the data, not from the text of the source: active = growth inhibition above about 70%; inactive = the rest.
Assays:
[1] = NCI Yeast Anticancer Drug Screen. Data for the rad50 strain (AID 155);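 note: 0% = growth of vehicle-only cultures of the same strain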; settings: S. cerevisiae rad50 strain growth inhibition, active compounds read high; at 50.0 µM unless noted
Method in brief: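 Growth of the mutant yeast was measured after compound exposure and referenced to vehicle-treated cultures.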

[2] = NCI Yeast Anticancer Drug Screen. Data for the mec2-1 strain (AID 157); settings: S. cerevisiae mec2-1 strain, active compounds read high; at 50.0 µM unless noted
Method in brief: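 Each compound was tested on mec2-1 yeast, a strain altered in DNA damage repair or cell cycle control. Growth inhibition is reported relative to vehicle.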

[3] = NCI Yeast Anticancer Drug Screen. Data for the sgs1 mgt1 strain (AID 161);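 note: 0% = growth of cultures given vehicle only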; settings: S. cerevisiae sgs1 mgt1 strain, active compounds read high; at 50.0 µM unless noted
Method in brief: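 Mutant yeast exposed to compound; growth scored against vehicle-only wells.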

[4] = NCI Yeast Anticancer Drug Screen. Data for the cln2 rad14 strain (AID 165);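 note: 0% = growth equal to vehicle treated cultures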; settings: S. cerevisiae cln2 rad14 strain, active compounds read high; at 50.0 µM unless noted
Method in brief: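 Test compounds were added to cln2 rad14 yeast cultures; inhibition of growth was then determined by comparison with vehicle treatment.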

[5] = NCI Yeast Anticancer Drug Screen. Data for the bub3 strain (AID 167); settings: S. cerevisiae bub3 mutant strain, active compounds read high; at 50.0 µM unless noted
Method in brief: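 Whole-cell yeast assay. The mutant strain was incubated with compounds, and growth inhibition was determined by comparison with vehicle-treated cells.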

[6] = NCI Yeast Anticancer Drug Screen. Data for the mlh1 rad18 strain (AID 175); settings: S. cerevisiae mlh1 rad18 strain growth inhibition, active compounds read high; at 50.0 µM unless noted
Method in brief: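 Inhibition values reflect reduced growth of mutant yeast versus vehicle-treated controls following compound exposure; the mutations affect DNA damage repair.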

Measured: growth inhibition

C/C(CC(=O)Nc1cc(Cl)c(Cl)cc1Cl)=N\NS(=O)(=O)c1ccc(C)cc1
inactive: [1] -3.05% | [2] -6.8% | [3] 3.35% | [4] -53.9% | [5] -1.2% | [6] 2.75%

CC1(C)CC([NH-])(C(=O)O)CC(C)(C)N1O.CC1(C)CC([NH-])(C(=O)O)CC(C)(C)N1O.[Zn+2]
inactive: [1] -1.45% | [2] -17.1% | [3] -2.25% | [4] -41.9% | [5] 1.5% | [6] -7.4%

O=C(O)/C=C/c1cccc(F)c1
inactive: [1] -16.6% | [2] -12.2% | [3] -4.9% | [4] -15.9% | [5] -17% | [6] 10.2%

COP(=O)(OC)/C(=C/c1cn(C(C)=O)c2ccccc12)NC(C)=O
inactive: [1] -21% | [2] -49.9% | [3] -13.1% | [4] 13.1% | [5] 15.4% | [6] -8.25%

CCc1ccc2c(c1)C(=O)c1ccccc1C2=O
inactive: [1] 4% | [2] 21.8% | [3] 11.1% | [4] -9.5% | [5] 25.7% | [6] 26.6%

C/C(=N\NC(=O)Nc1ccc(N=Nc2ccccc2)cc1)c1ccncc1
inactive: [1] 17.4% | [2] 10.5% | [3] 19.1% | [4] 1.5% | [5] 14.3% | [6] 10.7%

Brc1ccc(-c2ccccc2)cc1
inactive: [1] 28.8% | [2] 17.8% | [3] 17.2% | [4] 15.1% | [5] 8.9% | [6] 21.4%

CC(C)(C)C(=O)Oc1ccc([N+](=O)[O-])cc1
inactive: [1] 2.15% | [2] -0.35% | [3] -7.55% | [4] -30.4% | [5] -33.1% | [6] 10.2%

O/C(=C/c1ncnc2ccccc12)c1cccc(Cl)c1
inactive: [1] 12.5% | [2] 4.4% | [3] 22.8% | [4] -11.4% | [5] 14.7% | [6] 15%

CCOC(=O)CC/C=N/Nc1ccc([N+](=O)[O-])cc1[N+](=O)[O-]
inactive: [1] 20.6% | [2] -14% | [3] 6.7% | [4] -45.5% | [5] 6.55% | [6] 0%

CCOC(=O)/C=C1\SC(C)(C)C1NC(=O)OCc1ccccc1 (stereo not given)
inactive: [1] -73.2% | [2] -30.5% | [3] -6.15% | [4] -18.1% | [5] -0.2% | [6] -15%

O=CC(O)C(O)C(O)C(O)C(O)C(O)CO (stereo not given)
inactive: [1] 16% | [2] 10.7% | [3] 28.1% | [4] -1.55% | [5] 5.9% | [6] 19.6%

O=C1NN(C(=O)c2ccccc2)C(c2ccccc2[N+](=O)[O-])c2c1c1ccccc1n2C(=O)c1ccccc1 (stereo not given)
inactive: [1] 28.9% | [2] 5.65% | [3] 5.2% | [4] -23.4% | [5] -4.05% | [6] 14.9%

COc1ccc(/C(C)=C\C(=O)O)cc1
inactive: [1] -1.95% | [2] -3.2% | [3] -9.55% | [4] -43.2% | [5] -40% | [6] 7.15%

CCCCCCc1cc2cc(-c3csc(CC#N)n3)c(=O)oc2cc1O
inactive: [1] 13.1% | [2] 14.1% | [3] -29.2% | [4] -6.6% | [5] -32.8% | [6] -32%

Cc1cccc(C(=N)c2ccccc2Cc2cccc3ccccc23)c1C
inactive: [1] 51% | [2] 6.5% | [3] 66% | [4] 17.6% | [5] 68.5% | [6] 37.8%

CC(=O)OCC1CCCC(C)C1COC(C)=O (stereo not given)
inactive: [1] 2% | [2] -8.7% | [3] -16.1% | [4] -24.1% | [5] 20.3% | [6] -2.95%

COc1ccc(-c2nnc(N)s2)cc1OC
inactive: [1] 16.4% | [2] 2.7% | [3] 2.8% | [4] -1.6% | [5] -7.05% | [6] 6.35%

CCOC(=O)C1Oc2ccc([N+](=O)[O-])cc2C1(C)O (stereo not given)
inactive: [1] -1.15% | [2] 0.75% | [3] -6.85% | [4] 22.6% | [5] 1.85% | [6] -4.45%

CN(C)/N=C(\CBr)c1ccc([N+](=O)[O-])cc1
inactive: [1] -1.8% | [2] 4.9% | [3] 6.75% | [4] 11.2% | [5] -3% | [6] 5.4%
